For 1 sequence, binding signal results are on record in article PMC7862700, “An all-to-all approach to the identification of sequence-specific readers for epigenetic DNA modifications on cytosine”.

Test in all cases: DAPPL (digital affinity profiling via proximity ligation, sequencing); 10 mM Tris-HCl pH 7.5, 50 mM NaCl, 1 mM DTT, 4% glycerol, room temperature, 30 min; GST-TFs on glutathione beads, 16-mer random dsDNA library, 0.1% formaldehyde crosslink after washing; high values mean tight binding
One test has as its target T1, FEV (Homo sapiens, UniProt Q99581 1-238).
T1 sequence: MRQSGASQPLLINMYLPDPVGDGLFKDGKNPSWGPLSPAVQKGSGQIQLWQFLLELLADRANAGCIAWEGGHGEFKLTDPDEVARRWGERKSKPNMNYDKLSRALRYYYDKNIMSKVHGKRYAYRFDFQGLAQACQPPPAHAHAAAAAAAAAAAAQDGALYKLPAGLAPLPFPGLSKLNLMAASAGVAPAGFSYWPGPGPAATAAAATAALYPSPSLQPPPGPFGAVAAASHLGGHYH
As to conditions: protein: recombinant; tags: N-terminal GST; dsDNA, one strand shown. In a few lines:
(§1)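 After expression in yeast as GST fusions, human transcription factors were bound to glutathione beads, DNA-barcoded and mixed with a tag-only sample. The pools were incubated with 200 nmole of a 16-mer random double-stranded DNA library in Tris/NaCl/DTT/glycerol buffer (30 min, room temperature), washed and crosslinked with 0.1% formaldehyde. Proximity ligation with BsaI/T4 ligase ran for 1 h at 37 °C, before PCR amplification and sequencing on an Illumina NextSeq500. Binding signal is a hexamer's read frequency for a factor divided by its frequency for the tag-only sample.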

Another test has as its target ETV5 (Homo sapiens, UniProt P41161 1-510). Particulars: protein: recombinant; tags: N-terminal GST; dsDNA, one strand shown. In a few lines: as §1
The target of the next test is HSF1 (Homo sapiens, UniProt Q00613 1-529). Particulars: protein: recombinant; tags: N-terminal GST; chain copies: 3; dsDNA, one strand shown. A digest of the protocol:
as §1

A further test deals with T2, SPIC (Homo sapiens, UniProt Q8N5J4 1-248).
T2 sequence: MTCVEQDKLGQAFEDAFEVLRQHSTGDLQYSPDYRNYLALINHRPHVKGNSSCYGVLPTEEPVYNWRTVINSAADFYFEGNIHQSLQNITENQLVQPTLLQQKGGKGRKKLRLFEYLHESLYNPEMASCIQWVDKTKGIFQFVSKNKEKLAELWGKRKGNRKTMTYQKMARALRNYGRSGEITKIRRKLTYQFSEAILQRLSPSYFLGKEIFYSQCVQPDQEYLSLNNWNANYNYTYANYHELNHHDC
Particulars: protein: recombinant; tags: N-terminal GST; dsDNA, one strand shown. In a few lines: as §1

The target of another test is ELF4 (Homo sapiens, UniProt Q99607 1-663). As to conditions: protein: recombinant; tags: N-terminal GST; dsDNA, one strand shown. A digest of the protocol: as §1
The next test deals with T3, ELK4 (Homo sapiens, UniProt P28324-2 1-405).
T3 sequence: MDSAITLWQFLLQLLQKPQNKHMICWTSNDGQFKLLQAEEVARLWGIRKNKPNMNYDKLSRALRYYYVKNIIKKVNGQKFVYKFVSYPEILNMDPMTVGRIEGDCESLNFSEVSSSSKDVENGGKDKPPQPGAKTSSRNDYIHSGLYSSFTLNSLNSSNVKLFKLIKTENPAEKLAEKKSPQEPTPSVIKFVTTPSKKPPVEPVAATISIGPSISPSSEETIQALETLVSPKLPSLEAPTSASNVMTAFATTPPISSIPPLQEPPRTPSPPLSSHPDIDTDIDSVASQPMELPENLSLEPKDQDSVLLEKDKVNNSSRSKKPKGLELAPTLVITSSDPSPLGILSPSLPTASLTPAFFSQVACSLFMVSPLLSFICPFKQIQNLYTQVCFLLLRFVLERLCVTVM
Particulars: protein: recombinant; tags: N-terminal GST; dsDNA, one strand shown. A digest of the protocol:
as §1

A further test addresses T4, ETV2 (Homo sapiens, UniProt O00321 1-342).
T4 sequence: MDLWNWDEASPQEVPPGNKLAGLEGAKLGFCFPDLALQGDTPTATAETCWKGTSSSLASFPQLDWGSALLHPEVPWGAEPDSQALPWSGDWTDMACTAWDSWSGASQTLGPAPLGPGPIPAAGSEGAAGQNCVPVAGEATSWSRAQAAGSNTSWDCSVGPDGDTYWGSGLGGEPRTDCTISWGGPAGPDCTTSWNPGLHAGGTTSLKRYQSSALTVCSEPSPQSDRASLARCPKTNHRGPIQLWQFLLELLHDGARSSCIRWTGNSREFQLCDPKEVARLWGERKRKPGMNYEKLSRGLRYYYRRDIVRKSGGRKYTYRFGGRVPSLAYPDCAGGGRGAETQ
Particulars: protein: recombinant; tags: N-terminal GST; dsDNA, one strand shown. In a few lines:
as §1

The next test concerns the target T5, ELF3 (Homo sapiens, UniProt P78545 1-371).
T5 sequence: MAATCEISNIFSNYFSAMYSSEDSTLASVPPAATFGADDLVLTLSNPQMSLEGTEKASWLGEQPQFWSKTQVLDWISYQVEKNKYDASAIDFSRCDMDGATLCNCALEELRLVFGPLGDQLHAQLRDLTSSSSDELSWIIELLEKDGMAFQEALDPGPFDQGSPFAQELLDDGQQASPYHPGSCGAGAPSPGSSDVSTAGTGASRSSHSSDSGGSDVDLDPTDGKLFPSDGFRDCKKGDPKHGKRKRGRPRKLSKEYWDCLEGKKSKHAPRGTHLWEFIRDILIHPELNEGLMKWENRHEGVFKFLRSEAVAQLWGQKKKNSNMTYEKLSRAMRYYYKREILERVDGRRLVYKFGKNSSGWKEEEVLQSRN
Particulars: protein: recombinant; tags: N-terminal GST; dsDNA, one strand shown. A digest of the protocol:
as §1

The next test addresses CRX (Homo sapiens, UniProt O43186 1-299). As to conditions: protein: recombinant; tags: N-terminal GST; dsDNA, one strand shown. In a few lines:
as §1

For another test, the target named is ETV1 (Homo sapiens, UniProt P50549 1-477). As to conditions: protein: recombinant; tags: N-terminal GST; dsDNA, one strand shown. In a few lines:
as §1

Another test has as its target T6, ERF (Homo sapiens, UniProt P50548 1-548).
T6 sequence: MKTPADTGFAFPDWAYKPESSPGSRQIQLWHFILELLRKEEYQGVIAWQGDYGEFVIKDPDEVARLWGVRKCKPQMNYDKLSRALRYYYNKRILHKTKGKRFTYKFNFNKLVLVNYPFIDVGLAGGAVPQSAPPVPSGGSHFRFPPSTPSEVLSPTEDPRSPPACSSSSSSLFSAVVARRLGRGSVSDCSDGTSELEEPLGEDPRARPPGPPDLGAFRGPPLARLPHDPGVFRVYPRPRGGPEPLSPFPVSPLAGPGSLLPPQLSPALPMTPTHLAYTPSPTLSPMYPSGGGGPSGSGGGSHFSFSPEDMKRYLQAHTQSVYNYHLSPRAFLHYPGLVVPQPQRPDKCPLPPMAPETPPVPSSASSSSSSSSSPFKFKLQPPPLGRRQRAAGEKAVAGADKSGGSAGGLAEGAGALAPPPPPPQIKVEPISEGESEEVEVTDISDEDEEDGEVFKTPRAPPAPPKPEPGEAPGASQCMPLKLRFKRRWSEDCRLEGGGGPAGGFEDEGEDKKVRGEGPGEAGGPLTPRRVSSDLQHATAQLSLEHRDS
Particulars: protein: recombinant; tags: N-terminal GST; dsDNA, one strand shown. In a few lines: as §1

Another test deals with T7, ETV3L (Homo sapiens, UniProt Q6ZN32 1-361).
T7 sequence: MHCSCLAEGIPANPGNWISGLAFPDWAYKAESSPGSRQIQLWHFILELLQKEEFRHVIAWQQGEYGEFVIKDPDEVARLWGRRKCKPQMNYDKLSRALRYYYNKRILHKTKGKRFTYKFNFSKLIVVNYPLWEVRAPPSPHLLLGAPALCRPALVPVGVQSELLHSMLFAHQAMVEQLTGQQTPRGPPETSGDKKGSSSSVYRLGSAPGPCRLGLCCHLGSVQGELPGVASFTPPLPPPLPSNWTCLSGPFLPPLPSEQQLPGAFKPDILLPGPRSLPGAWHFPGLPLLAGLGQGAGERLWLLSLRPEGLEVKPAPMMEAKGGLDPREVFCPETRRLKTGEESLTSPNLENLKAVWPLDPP
As to conditions: protein: recombinant; tags: N-terminal GST; dsDNA, one strand shown. In a few lines: as §1

A further test concerns the target T8, ETS2 (Homo sapiens, UniProt P15036 1-469).
T8 sequence: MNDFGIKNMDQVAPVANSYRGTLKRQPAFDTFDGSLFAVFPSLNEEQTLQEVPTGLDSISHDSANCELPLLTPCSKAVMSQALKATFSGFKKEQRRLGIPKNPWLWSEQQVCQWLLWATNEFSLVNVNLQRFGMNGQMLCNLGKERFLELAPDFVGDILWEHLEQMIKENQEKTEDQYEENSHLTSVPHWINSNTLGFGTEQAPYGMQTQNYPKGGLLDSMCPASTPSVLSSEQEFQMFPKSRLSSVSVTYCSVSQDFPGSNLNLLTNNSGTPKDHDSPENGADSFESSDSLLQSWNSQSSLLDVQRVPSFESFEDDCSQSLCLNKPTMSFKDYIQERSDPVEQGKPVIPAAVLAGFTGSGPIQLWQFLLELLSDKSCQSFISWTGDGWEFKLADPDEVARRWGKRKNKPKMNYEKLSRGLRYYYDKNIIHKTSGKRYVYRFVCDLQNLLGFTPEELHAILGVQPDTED
As to conditions: protein: recombinant; tags: N-terminal GST; dsDNA, one strand shown. A digest of the protocol: as §1

Another test has as its target T9, SPDEF (Homo sapiens, UniProt O95238 1-335).
T9 sequence: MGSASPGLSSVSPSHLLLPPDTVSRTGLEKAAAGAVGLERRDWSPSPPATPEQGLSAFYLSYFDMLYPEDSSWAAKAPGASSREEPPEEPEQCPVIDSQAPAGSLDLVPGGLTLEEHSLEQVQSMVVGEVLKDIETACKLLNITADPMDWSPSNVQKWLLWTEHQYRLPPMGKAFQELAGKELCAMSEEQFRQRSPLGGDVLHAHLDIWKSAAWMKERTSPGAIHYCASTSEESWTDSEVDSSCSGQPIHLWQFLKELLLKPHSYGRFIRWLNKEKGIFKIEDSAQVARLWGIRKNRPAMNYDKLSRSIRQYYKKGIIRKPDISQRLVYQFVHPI
As to conditions: protein: recombinant; tags: N-terminal GST; dsDNA, one strand shown. A digest of the protocol: as §1

For the next test, the target named is T10, ETV7 (Homo sapiens, UniProt Q9Y603 1-341).
T10 sequence: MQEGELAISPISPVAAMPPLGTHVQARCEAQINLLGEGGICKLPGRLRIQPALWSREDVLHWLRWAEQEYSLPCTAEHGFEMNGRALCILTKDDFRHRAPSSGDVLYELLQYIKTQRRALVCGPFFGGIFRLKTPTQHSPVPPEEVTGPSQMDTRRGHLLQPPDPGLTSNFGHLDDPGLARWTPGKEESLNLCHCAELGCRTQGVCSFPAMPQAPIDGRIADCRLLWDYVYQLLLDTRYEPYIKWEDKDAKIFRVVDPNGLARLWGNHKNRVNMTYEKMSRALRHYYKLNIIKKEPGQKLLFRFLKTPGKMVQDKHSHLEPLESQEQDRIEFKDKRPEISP
Particulars: protein: recombinant; tags: N-terminal GST; dsDNA, one strand shown. A digest of the protocol: as §1

The target in the next test is T11, ELF5 (Homo sapiens, UniProt Q9UKW6-2 1-255).
T11 sequence: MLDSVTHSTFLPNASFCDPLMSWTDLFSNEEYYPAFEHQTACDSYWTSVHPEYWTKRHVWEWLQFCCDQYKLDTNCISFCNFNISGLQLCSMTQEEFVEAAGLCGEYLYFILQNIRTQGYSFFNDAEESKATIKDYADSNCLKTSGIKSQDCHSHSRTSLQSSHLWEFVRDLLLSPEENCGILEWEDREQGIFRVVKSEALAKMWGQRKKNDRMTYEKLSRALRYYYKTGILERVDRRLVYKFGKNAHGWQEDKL
Particulars: protein: recombinant; tags: N-terminal GST; dsDNA, one strand shown. In a few lines:
as §1

A further test deals with T12, ETV3 (Homo sapiens, UniProt P41162-2 1-143).
T12 sequence: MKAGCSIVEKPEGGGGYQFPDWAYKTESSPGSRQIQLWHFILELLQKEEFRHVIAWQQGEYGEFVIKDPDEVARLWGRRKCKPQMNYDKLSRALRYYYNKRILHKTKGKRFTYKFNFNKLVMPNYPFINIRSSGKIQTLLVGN
As to conditions: protein: recombinant; tags: N-terminal GST; dsDNA, one strand shown. A digest of the protocol: as §1

Another test deals with ETV6 (Homo sapiens, UniProt P41212 1-452). As to conditions: protein: recombinant; tags: N-terminal GST; dsDNA, one strand shown. A digest of the protocol: as §1
Chain of ETV6 (P41212 whole entry): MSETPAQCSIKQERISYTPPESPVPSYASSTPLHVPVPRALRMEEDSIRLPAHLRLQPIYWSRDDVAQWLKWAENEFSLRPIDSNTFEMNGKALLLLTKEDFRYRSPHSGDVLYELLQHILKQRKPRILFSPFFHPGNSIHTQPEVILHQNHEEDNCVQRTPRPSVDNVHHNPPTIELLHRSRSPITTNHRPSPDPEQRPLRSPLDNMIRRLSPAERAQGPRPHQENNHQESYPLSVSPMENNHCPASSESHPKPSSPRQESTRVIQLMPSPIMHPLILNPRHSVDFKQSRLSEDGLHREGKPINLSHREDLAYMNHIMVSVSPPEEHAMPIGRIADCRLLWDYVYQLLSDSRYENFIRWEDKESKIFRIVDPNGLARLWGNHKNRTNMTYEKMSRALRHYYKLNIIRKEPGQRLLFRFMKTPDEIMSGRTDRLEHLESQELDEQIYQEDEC

Chain of ETV1 (P50549 whole entry): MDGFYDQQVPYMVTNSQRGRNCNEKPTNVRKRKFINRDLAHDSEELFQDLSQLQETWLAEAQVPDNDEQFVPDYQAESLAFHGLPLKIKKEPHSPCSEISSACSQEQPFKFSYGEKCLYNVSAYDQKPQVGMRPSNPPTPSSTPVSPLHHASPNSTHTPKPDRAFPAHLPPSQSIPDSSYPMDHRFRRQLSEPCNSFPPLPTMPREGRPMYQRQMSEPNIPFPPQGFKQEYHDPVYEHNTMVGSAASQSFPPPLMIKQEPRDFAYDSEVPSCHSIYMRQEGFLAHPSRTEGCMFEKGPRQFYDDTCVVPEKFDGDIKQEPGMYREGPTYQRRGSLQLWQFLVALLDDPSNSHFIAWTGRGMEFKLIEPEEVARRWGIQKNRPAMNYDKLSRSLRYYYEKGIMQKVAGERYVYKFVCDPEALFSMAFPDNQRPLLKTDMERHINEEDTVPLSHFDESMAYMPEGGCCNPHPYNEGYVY
Chain of HSF1 (Q00613 whole entry): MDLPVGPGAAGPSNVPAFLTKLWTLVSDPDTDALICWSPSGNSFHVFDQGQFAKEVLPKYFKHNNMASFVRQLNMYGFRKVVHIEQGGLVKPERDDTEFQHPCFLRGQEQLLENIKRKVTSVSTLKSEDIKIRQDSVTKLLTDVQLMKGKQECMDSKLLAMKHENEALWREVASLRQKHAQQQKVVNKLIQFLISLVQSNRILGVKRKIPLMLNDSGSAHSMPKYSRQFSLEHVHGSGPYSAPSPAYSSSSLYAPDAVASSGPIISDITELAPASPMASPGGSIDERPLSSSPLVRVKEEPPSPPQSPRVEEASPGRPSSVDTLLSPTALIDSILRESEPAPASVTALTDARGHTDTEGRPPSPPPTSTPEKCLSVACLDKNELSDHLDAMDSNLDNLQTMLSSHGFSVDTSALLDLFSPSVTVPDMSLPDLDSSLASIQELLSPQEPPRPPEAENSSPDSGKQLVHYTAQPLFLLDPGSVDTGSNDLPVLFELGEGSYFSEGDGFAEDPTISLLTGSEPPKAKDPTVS
Chain of ETV5 (P41161 whole entry): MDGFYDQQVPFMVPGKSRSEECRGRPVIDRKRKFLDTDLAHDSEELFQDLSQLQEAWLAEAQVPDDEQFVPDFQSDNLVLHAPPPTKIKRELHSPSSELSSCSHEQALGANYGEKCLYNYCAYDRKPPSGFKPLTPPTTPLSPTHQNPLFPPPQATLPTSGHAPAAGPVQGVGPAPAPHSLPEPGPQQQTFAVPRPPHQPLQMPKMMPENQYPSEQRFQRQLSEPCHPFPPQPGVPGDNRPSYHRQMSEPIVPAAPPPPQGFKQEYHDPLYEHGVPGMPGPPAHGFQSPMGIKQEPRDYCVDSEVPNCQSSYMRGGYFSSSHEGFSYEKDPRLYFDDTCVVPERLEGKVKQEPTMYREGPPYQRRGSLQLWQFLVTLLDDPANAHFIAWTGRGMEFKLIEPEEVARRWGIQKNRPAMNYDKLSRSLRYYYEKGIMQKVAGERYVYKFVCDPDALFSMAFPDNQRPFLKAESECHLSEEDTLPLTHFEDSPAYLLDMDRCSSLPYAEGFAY
Chain of ELF4 (Q99607 whole entry): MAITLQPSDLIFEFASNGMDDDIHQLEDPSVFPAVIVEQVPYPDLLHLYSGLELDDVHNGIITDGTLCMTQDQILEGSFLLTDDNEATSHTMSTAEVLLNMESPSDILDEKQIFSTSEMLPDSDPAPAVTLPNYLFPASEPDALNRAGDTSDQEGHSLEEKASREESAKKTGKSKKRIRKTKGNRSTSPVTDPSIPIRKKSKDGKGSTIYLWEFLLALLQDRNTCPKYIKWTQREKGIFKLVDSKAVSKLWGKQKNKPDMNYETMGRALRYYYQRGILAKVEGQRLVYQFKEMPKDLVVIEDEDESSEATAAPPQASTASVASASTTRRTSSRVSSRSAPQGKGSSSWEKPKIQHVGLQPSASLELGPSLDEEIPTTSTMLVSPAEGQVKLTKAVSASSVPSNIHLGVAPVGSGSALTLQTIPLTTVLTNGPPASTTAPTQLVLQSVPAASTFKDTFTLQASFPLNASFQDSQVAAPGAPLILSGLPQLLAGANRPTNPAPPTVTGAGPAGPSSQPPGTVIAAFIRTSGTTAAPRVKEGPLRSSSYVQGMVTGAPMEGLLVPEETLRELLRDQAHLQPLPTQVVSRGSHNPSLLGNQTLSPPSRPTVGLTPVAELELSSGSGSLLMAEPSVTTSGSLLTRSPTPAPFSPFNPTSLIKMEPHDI
Chain of CRX (O43186 whole entry): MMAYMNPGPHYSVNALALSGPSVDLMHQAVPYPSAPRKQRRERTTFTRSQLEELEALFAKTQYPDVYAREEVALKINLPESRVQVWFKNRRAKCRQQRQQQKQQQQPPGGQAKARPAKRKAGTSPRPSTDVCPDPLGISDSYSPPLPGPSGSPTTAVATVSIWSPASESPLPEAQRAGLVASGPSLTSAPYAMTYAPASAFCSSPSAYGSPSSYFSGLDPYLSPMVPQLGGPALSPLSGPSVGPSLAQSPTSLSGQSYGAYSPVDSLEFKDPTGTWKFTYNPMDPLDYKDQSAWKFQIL

As to AACGAT, the binding signal was 1.15 fold enrichment (6-mer frequency, TF over GST control) in the test with FEV; 1.22 fold enrichment (6-mer frequency, TF over GST control) in the test with ETV5; 1.32 fold enrichment (6-mer frequency, TF over GST control) with HSF1; 1.19 fold enrichment (6-mer frequency, TF over GST control) with SPIC; 1.17 fold enrichment (6-mer frequency, TF over GST control) with ELF4; 1.15 fold enrichment (6-mer frequency, TF over GST control) with ELK4. The binding signal is 1.35 fold enrichment (6-mer frequency, TF over GST control) in the test with ETV2; 1.08 fold enrichment (6-mer frequency, TF over GST control) with ELF3; 1.38 fold enrichment (6-mer frequency, TF over GST control) with CRX; 1.19 fold enrichment (6-mer frequency, TF over GST control) with ETV1; 1.29 fold enrichment (6-mer frequency, TF over GST control) with ERF; 1.19 fold enrichment (6-mer frequency, TF over GST control) with ETV3L. The binding signal was 1.22 fold enrichment (6-mer frequency, TF over GST control) with ETS2; 1.14 fold enrichment (6-mer frequency, TF over GST control) with SPDEF; 1.17 fold enrichment (6-mer frequency, TF over GST control) with ETV7; 1.19 fold enrichment (6-mer frequency, TF over GST control) with ELF5; 1.24 fold enrichment (6-mer frequency, TF over GST control) with ETV3; 1.25 fold enrichment (6-mer frequency, TF over GST control) with ETV6.
